# Test results as given in the OligoGym collection.
# Target: MUC4
# Test: pooled miR-30 sensor sort-seq; sequence = guide strand
# Conditions: shRNA
# Also: reference of the scale not given here.
row,Sequence,sensor-assay potency score (higher = more potent)
1,TTCAGGAAATAGGAGAACCTGG,-1.36
2,TTCACCATAGAACGTCTCGTAT,-0.617
3,TTGTGAGTAGAAAACAGGGGTG,-0.53
4,TAACTGACACCATCCAAGGTGG,-0.587
5,TTGAAGAATCCTGACAGCCTTC,-0.37

# Target: MUDENG
# Test: as above
# Conditions: shRNA
row,Sequence,sensor-assay potency score (higher = more potent)
1,TTGAATGACTCTAAAGGTGGAG,0.345
2,TAATCTAAGTTCAAAGAGCAGT,-0.489
3,TAGTTTTGTATTCCAAATGTGT,-0.698
4,AAAAACTTGAACTGAATGCTGA,-0.0187
5,TTATTCTTAGTTGTACTTCTTC,0.0203
6,TTGAACTGAATGCTGATCTGCA,0.719
7,TTGGTGGGGAGACTCAAGCTGA,-1.09
8,TAAGATCCTAAAATGAAGCTTT,0.347
9,TTCTTAGTTGTACTTCTTCCTC,-1.23
10,TATCCTGAAGTGGAGATCCATT,-1.27
11,TAACATTTGGCATGATTCCTTC,-0.439
12,TTATTGATGCGTGAACAGCTAT,-0.441

# Target: MUL1
# Test: as above
# Conditions: shRNA
row,Sequence,sensor-assay potency score (higher = more potent)
1,TTGAGCTCTTGGGAGACCCGGG,-0.319
2,TTTAGCTCCCTTGAGCTCTTGG,-0.00208
3,TATAACAGCATAAGGCACGCAT,-0.0376
4,TTAGATAGTACTGCATGCCTTG,-0.152
5,TACTCTTTAAATCTTCACCCAA,-0.305
6,TTCTATAACAGCATAAGGCACG,-0.579
7,TTAACAGACCGCACAGCTCCTT,-0.45
8,TAACAGACCGCACAGCTCCTTC,-0.691
9,ATACACGGTCTCTAGACCCAGA,-0.85
10,TTTCTTTAACAGACCGCACAGC,-0.894
11,TTGCAGTTTTCCACAAACTGGC,-0.401

# Target: MUM1L1
# Test: as above
# Conditions: shRNA
row,Sequence,sensor-assay potency score (higher = more potent)
1,TATTTGATTGCAGACTTCTTGT,0.00671
2,TTAGATACTTTGCTTCAGCTGC,-0.267
3,TTTGTTTCTCTTTACAATCAAA,-1.34
4,TAACTGGGTAACTAATATCAGC,-1.56
5,TATTTCTGATATTTAAACCAGA,-0.575
6,TAAACCAGACTATCATTCCTGT,-0.0642
7,TTGAGATTTATTTAGGATCTTT,-0.143
8,TTTGATTGCAGACTTCTTGTAA,0.165
9,TTTGTTTCCACTTCACTTGGAA,0.402
10,TTAGTGATCTTCCATAGGCAGT,-1.42
11,TTGTGGTACATTTTGAGACAGC,-1.11
12,TAACACATGCACTTTCCTCTTT,-0.0342
